# Screen size: about 220,000 compounds; about 10 (0.005%) were called active. No stated cut-off is given here; in the data, active means maximum fold increase above about 1.5; inconclusive means no clear call, values can overlap the other calls; inactive means below that; tested in PC3 cells. Not all results are given here.
# Test: compounds boosting herpes simplex virus growth – fold increase, host cell viability (AID 1956)
# Details: HSV replication augmentation in cells; fold increase: measured here: primary screen fold increase 10 uM, at 10 µM, stronger effect = higher value; maximum fold increase: at 0.098 µM, stronger effect = higher value; viability: measured here: host cell viability series, at 25 µM, stronger effect = lower value
Structure (SMILES),fold increase,outcome
COc1ccc(C#Cc2c(-c3ccc(OC)cc3)oc3ccc(-c4ccc5c(c4)OCO5)cc23)cc1,0.99,inactive
Cc1nc(-c2ccccc2)sc1C1(C)CC(c2cccnc2)=NO1 (stereo not drawn),0.85,inactive
COC(=O)c1sccc1NN1C(=O)c2ccccc2C1=O,1.18,inactive
COCCN1C2=C(COC(C)(C)C2)C(=S)NC1c1ccccc1 (stereo not drawn),0.95,inactive
O=C1N[C@@H](Cc2ccccc2)C(=O)N2[C@@H]3N(S(=O)(=O)c4ccc(F)cc4)c4ccccc4[C@]3(Br)C[C@@H]12,0.86,inactive
CCOC(=O)C[C@H]1c2ccc(C(F)(F)F)cc2S(=O)(=O)N1c1ccccc1,0.88,inactive
Cc1ccc(S(=O)(=O)N(C)C)cc1NC(=O)c1n[nH]c(=O)c2ccccc12,0.73,inactive
O=C(NCc1ccccc1)c1ccc(S(=O)(=O)Nc2cccc(C(F)(F)F)c2)cc1,0.83,inactive
O=C1CC(Cc2ccc(Cl)cc2)C(=O)N1c1cc(Cl)ccn1 (stereo not drawn),1.23,inactive
O=C(O)C(F)(F)C(NCc1ccccc1)c1ccccc1 (stereo not drawn),0.84,inactive
CCN(CC)CCNCC(=O)Nc1ccc(Oc2ccccc2)cc1,0.94,inactive
NS(=O)(=O)c1ccc(NC2=CC(c3ccc(F)cc3)N(c3ccc(S(N)(=O)=O)cc3)C2=O)cc1 (stereo not drawn),1.05,inactive
CC(C)(C)c1ccc(/C=C2\Oc3c(ccc(O)c3CN3CCN(CCO)CC3)C2=O)cc1,1.25,inactive
COc1ccc(CNC(=O)C2CC(c3ccc(C(F)(F)F)cc3)=NO2)cc1 (stereo not drawn),0.93,inactive
CCN(CC)c1ccc(NC(=O)C2CCC(CNc3c(N4CCCC4)c(=O)c3=O)CC2)c(C)c1 (stereo not drawn),1,inactive
COc1ccc(CCN2C(=O)N(c3ccc(OC)cc3)C(=O)C2CC(=O)Nc2ccc(OC)cc2)cc1 (stereo not drawn),0.88,inactive
COC(=O)c1ccc(C(NC(=O)OCc2ccccc2)/C(F)=C/[C@@H](C)C(=O)O)cc1 (stereo partly drawn),0.86,inactive
COC(=O)c1c(C)cc(O)c(C)c1O,0.79,inactive
O=C1CC2(CCCC2)Oc2ccc(Cl)cc21,0.69,inactive
CC(C)Oc1ccc(CCC(=O)NNC(=S)NCc2ccccc2)cc1,1.13,inactive
CC(=O)N[C@H]1[C@H]([C@H](O)[C@H](O)CO)OC(C(=O)O)=C[C@@H]1O,0.87,inactive
CC(CO)(CO)NC(=O)c1ccc(=O)[nH]n1,0.94,inactive

Structure (SMILES),fold increase,outcome
COC(C[C@@H](O)C[C@H](O)[C@H](C)OCc1ccccc1)OC,0.91,inactive
COC(C[C@@H]1O[C@@H]1C(=O)[C@@H](C)OCc1ccccc1)OC,0.81,inactive
COc1ccc(NC(=O)CSc2ncnc3[nH]ncc23)cc1,1.02,inactive
CCOC(=O)c1ccc(NC(=O)c2c(NCc3ccccc3)[nH]c(=O)[nH]c2=O)cc1,0.87,inactive
O=C(NC(=O)N1CCSCC1)c1c(Cl)cccc1Cl,1,inactive
CNC(C)C#Cc1ccc2sc3cc(OC)c(OC)cc3c(=O)c2c1 (stereo not drawn),0.67,inactive
O=C(O)/C=C/c1ccc2c(c1)OCCO2,0.95,inactive
C[C@H](NC(=O)c1nc[nH]c1C(=O)N[C@@H](C)C(=O)OC(C)(C)C)C(=O)OC(C)(C)C,0.88,inactive
CNC(=S)NNC(=O)c1ccc(N(C)C)cc1,1.02,inactive
COc1ccc(CNC(=O)[C@@H]2CC=C[C@@H]3CCN(C4CC4)C(=O)[C@@H]32)cc1,0.88,inactive
CN=C1C=C/C(=N/N=c2\ccn(O)cc2C)C=C1C,1.05,inactive
Cc1ccccc1Nc1c(-c2ccccc2)nc2ncccn12,1.06,inactive
O=C1CCCC(O)=C1N=Nc1ccc(S(=O)(=O)N2CCOCC2)cc1,0.97,inactive
COC(C[C@@H]1O[C@@H]1C(=O)[C@H](C)OCc1ccccc1)OC,0.81,inactive
O=c1[nH]c(CSc2ccccc2)nc2c1oc1ccccc12,1.16,inactive
CCOC(=O)C1=NN(c2ccc(Cl)cc2)/C(=C/C2=NCCc3cc(OC)c(OC)cc32)S1,1.18,inactive
CCn1c2ccccc2c2cc(NC(=O)Nc3ccc([N+](=O)[O-])cc3C)ccc21,0.73,inactive
Cc1ccc(NC(=O)c2nc[nH]c2C(=O)N[C@@H](CCCCNC(=O)OC(C)(C)C)C(=O)OC(C)(C)C)cc1,0.74,inactive
C/C=C/C(=O)Nc1ccc(N2CCN(c3ccc(C(F)(F)F)cn3)CC2)nc1,0.88,inactive
CCC(=O)Nc1cccc(C2=NOC3(C2)C[C@@H](C(N)=O)N(C(=O)c2cc([N+](=O)[O-])cc([N+](=O)[O-])c2C)C3)c1 (stereo partly drawn),1.3,inactive
CCCC[C@@H]1CN=C(N)N1CCCC,1.05,inactive
COC(C/C=C/C(=O)[C@@H](C)OCc1ccccc1)OC,0.77,inactive

# Source: PubChem BioAssay AID1956 (SRMLSC, 2009)
